Laboratory results from the supplement of paper PMC10849652.
Of roughly 7,900 targets only a part is listed; those with a hit were picked by preference. About 0.6% of all pairs of compound and target were hits.

Compound: C1=CC2=NC=CN=C2C=C1/C=C/3\C(=O)NC(=O)S3
Assay: log2 fold change, soluble protein after heating vs DMSO (PISA); higher = thermal stabilisation; K562 cells, 10 uM, 30 min; active = over 0.2 and 3.5 SD of the protein, either way, in both replicates (recomputed)
Summary of the method: (§1)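 K562 cells (2×10^6 cells/mL) were treated with 10 μM compound for 30 min, and aliquots were heated for 3 min over 48°C-58°C. Pooled aliquots were extracted in PBS with 0.5% NP-40 at 4°C, and the supernatant after 21,000xg for 90 min was measured by TMTpro 16plex LC-MS/MS with channel sums equalised. Reported thermal stability, relative to control samples and from duplicates, is a log2 fold change.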

Sequence of UniProt Q8TCG2 (Q8TCG2 whole entry, looked up): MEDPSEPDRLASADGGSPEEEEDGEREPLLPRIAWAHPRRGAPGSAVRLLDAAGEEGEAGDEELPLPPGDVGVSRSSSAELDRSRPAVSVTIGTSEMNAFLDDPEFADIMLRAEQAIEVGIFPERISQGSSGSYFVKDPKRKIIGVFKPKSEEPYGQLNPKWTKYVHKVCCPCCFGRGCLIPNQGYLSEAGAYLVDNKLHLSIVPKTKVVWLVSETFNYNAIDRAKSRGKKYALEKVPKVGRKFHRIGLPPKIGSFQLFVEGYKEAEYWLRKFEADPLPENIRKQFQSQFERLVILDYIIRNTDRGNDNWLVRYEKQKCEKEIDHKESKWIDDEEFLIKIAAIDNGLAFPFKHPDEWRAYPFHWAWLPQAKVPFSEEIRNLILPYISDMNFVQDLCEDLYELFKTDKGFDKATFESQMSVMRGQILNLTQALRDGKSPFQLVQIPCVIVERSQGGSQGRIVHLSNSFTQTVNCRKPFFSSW
Sequence of UniProt O94806 (O94806 whole entry, looked up): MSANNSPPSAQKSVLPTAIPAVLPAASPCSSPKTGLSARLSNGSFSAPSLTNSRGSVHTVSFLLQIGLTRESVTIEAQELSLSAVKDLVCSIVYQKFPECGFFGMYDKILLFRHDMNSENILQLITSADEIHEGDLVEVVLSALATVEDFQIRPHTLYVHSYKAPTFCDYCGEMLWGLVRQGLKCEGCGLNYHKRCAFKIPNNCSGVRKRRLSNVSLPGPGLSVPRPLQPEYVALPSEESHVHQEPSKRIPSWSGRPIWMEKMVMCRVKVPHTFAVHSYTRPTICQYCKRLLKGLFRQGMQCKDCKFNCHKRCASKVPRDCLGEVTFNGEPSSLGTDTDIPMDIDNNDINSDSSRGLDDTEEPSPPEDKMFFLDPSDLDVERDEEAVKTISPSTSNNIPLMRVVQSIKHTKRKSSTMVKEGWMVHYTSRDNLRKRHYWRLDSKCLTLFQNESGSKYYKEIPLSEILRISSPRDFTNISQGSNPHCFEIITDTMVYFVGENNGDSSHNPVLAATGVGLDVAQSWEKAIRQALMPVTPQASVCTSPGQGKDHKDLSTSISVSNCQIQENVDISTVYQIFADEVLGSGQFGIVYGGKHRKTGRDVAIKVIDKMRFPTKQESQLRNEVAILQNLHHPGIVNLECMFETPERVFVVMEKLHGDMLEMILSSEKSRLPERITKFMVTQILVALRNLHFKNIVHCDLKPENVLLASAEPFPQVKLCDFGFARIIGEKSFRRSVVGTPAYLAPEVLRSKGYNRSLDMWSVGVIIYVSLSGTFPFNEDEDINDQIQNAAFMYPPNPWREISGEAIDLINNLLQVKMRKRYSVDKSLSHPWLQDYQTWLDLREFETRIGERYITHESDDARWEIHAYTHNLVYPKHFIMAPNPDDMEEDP
Sequence of UniProt Q13362 (Q13362 whole entry, looked up): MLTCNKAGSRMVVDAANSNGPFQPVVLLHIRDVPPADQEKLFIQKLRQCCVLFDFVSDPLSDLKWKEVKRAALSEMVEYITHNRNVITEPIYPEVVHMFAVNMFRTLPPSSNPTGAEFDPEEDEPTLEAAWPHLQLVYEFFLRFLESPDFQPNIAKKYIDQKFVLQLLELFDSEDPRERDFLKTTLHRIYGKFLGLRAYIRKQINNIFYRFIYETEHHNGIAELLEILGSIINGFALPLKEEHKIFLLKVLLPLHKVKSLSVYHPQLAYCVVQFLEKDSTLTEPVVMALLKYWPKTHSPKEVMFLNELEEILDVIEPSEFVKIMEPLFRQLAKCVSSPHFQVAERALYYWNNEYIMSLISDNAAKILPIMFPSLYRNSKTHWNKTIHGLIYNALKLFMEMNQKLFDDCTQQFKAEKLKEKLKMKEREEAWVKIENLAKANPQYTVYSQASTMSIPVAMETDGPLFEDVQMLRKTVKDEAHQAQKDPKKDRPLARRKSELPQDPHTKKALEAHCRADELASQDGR
Sequence of UniProt Q5JVF3 (Q5JVF3 whole entry, looked up): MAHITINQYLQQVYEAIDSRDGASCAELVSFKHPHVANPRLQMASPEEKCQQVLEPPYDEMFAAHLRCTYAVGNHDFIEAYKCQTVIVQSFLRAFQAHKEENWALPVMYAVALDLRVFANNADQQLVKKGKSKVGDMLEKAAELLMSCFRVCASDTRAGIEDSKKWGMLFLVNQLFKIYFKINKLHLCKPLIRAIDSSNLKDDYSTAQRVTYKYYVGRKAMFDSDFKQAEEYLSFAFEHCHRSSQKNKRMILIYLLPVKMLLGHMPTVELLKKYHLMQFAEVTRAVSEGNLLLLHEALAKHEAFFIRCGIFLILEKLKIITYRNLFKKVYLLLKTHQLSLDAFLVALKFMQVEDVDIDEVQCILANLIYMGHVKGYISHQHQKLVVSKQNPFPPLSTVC
Sequence of UniProt P41247 (P41247 whole entry, looked up): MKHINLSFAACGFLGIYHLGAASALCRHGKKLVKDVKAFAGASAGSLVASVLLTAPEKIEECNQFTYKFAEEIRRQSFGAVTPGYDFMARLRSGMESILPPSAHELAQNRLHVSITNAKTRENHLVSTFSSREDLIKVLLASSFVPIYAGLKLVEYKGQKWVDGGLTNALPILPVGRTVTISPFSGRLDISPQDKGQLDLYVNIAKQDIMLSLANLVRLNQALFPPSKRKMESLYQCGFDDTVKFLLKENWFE
Sequence of UniProt Q9NUJ7 (Q9NUJ7 whole entry, looked up): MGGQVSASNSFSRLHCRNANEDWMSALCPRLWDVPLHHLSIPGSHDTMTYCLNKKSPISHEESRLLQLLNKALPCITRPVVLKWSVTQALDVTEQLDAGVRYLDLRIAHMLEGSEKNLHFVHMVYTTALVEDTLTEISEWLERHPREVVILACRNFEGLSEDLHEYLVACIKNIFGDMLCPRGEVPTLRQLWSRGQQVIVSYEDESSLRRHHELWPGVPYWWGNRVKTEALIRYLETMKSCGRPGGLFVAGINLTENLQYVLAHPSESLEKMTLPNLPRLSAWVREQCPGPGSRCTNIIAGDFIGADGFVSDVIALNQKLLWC
Sequence of UniProt Q9BZL4 (Q9BZL4 whole entry, looked up): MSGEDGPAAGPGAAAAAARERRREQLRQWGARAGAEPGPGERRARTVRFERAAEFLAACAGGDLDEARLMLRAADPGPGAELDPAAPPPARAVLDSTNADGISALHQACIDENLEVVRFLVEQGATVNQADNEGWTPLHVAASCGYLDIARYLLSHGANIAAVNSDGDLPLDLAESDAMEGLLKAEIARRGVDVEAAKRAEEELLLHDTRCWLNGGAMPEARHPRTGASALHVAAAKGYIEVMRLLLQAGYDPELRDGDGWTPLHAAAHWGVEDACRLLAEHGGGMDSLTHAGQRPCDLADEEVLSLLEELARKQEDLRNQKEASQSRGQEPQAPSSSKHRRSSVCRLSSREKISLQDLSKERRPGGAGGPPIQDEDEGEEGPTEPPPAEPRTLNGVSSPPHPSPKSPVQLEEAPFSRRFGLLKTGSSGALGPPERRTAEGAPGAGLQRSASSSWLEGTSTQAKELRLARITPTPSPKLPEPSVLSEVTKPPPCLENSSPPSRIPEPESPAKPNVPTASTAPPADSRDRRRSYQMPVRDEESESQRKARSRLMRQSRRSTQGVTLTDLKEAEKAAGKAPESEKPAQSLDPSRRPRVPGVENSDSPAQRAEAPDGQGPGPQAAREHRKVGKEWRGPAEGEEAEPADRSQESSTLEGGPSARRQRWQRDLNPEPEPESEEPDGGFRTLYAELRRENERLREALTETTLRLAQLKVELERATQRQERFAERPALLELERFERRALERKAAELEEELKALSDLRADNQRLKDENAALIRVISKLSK
Sequence of UniProt P14618 (P14618 whole entry, looked up): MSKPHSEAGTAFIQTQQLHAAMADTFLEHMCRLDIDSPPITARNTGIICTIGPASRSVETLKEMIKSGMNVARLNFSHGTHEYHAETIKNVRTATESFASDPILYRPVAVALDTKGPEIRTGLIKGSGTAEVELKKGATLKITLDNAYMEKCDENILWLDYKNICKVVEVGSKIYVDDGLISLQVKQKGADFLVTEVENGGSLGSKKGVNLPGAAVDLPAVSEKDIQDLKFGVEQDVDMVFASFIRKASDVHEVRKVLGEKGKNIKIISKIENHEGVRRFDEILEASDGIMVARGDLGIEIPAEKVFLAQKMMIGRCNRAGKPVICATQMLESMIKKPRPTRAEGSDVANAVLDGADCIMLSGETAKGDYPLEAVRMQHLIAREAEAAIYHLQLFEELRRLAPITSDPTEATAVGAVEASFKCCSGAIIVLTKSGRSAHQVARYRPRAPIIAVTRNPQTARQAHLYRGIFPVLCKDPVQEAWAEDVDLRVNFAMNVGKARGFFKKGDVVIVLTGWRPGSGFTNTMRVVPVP
Sequence of UniProt Q9UHX1 (Q9UHX1 whole entry, looked up): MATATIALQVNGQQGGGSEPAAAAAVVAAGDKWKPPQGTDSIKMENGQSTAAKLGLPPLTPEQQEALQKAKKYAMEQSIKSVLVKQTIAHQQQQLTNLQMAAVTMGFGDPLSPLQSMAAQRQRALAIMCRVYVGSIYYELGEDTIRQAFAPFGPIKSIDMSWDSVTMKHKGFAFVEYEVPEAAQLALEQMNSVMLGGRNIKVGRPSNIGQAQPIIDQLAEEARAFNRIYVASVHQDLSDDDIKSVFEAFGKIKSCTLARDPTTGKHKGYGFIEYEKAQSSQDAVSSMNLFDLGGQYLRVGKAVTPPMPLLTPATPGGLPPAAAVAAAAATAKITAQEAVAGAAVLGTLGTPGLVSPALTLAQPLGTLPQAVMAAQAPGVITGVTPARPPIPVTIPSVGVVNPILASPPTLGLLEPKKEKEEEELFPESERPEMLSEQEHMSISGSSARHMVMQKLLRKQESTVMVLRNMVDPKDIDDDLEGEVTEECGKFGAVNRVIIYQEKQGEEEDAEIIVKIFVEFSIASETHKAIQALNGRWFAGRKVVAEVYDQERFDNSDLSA
Sequence of UniProt O75365 (O75365 whole entry, looked up): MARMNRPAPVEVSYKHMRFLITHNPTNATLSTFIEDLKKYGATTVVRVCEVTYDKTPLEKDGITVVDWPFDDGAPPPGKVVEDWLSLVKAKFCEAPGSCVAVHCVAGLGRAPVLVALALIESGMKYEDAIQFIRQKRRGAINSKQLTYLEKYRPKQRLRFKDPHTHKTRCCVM

log2 fold change, inactive:
PCBP2 (UniProt F8VZX2) -0.019, PCNX1 (UniProt Q96RV3) -0.006, PHC3 isoform 7 (UniProt Q8NDX5) 0.174, PCF11 (UniProt O94913) 0.111, PPP2R5C isoform 2 (UniProt Q13362) -0.011, PTP4A3 (UniProt O75365) -0.041, PAN2 (UniProt Q504Q3) 0.044, PPP1R12C (UniProt Q9BZL4) 0.064, PPP2R5B (UniProt Q15173) 0.072, PCID2 (UniProt Q5JVF3) 0.028, PPP1R12B isoform 6 (UniProt O60237) -0.081, PSMC3 (UniProt E9PLG2) 0.151, PUF60 isoform 2 (UniProt Q9UHX1) 0.086, PGK2 (UniProt P07205) -0.018, PRKD3 (UniProt O94806) 0.034, PNPLA4 (UniProt P41247) 0.133, PLCXD1 (UniProt Q9NUJ7) 0.025, PKM isoform 2 (UniProt P14618) -0.18, PRKD2 (UniProt M0R346) -0.032, PRKX (UniProt P51817) 0, PTK2B (UniProt Q14289) 0.058, PI4K2B (UniProt Q8TCG2) 0.016, PSMA3 (UniProt G3V4X5) 0.051

Compound: C1=CC=C(C=C1)C2=NC(=C(N2)C3=CC=NC=C3)C4=CC(=C(C=C4)Cl)O
Assay: as above
Summary of the method: as §1

log2 fold change, inactive:
PCBP2 (UniProt F8VZX2) -0.008, PCF11 (UniProt O94913) -0.191, PPP2R5C isoform 2 (UniProt Q13362) -0.039, POGZ (UniProt Q7Z3K3) 0.023, PPP1R12C (UniProt Q9BZL4) 0.037, PSMA3 (UniProt H0YJ03) -0.065, PTEN isoform 2 (UniProt P60484) 0.178, PMS2CL (UniProt Q68D20) -0.023, PCID2 (UniProt Q5JVF3) -0.005, POLB (UniProt P06746) 0, PEX5 isoform 4 (UniProt P50542) 0.016, PIAS4 (UniProt Q8N2W9) -0.214, PUF60 isoform 2 (UniProt Q9UHX1) 0.05, PGK2 (UniProt P07205) -0.057, PRKD3 (UniProt O94806) 0.055, PNPLA4 (UniProt P41247) -0.084, PSD3 (UniProt Q9NYI0) -0.001, PHRF1 (UniProt Q9P1Y6) 0.073, PLCXD1 (UniProt Q9NUJ7) -0.012, PKM isoform 2 (UniProt P14618) -0.048, PTK2B (UniProt Q14289) 0.008, PI4K2B (UniProt Q8TCG2) -0.019, PSMA3 (UniProt G3V4X5) 0.348
